Screening results: PubChem, Johns Hopkins Ion Channel Center
The list is not random: actives were taken first. Their share in the collection is about 1.6%.
KCNQ2 enhance: potentiators of rat KCNQ2 potassium channel; CHO-K1 KCNQ2, FluxOR thallium flux fluorescence; active compounds read high; B-score at 10 µM; 310,000 tested, 0.54% active;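 active = fluorescence ratio B-score at least 3 SD of library B-scores, with initial fluorescence B-score within 3 of them, cut at about 5.3 in these data; same plate scores as AID 2156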;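 also: B-score of peak minus minimum over baseline fluorescence ratio after K+ and Tl+ stimulus; positive B-score means potentiation of KCNQ2 with more thallium influx and brighter signal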
KCNQ2 inh: KCNQ2 (rat) channel inhibition. B-score at 10 µM. O88943. 310,000 tested, 1.1% active. CHO-K1 KCNQ2, FluxOR thallium flux, 20 min; active compounds read low;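 active = fluorescence ratio B-score at most minus 3 library SDs, with starting brightness B-score within 2 library SDs, cut at about -5.5 in these data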
Kir21 conf inh: confirmation of mouse Kir2.1 potassium channel inhibitors | shares compounds with KCNQ2 enhance | Kir2.1-expressing cells, FluxOR thallium flux fluorescence; active compounds read low | Tl flux remaining, % of negative control (active compounds read low), % at 10 µM | 2,300 tested, 41% active | AID 2032;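 active = Primary-screen hit whose thallium flux fell at least 3 control SD below untreated wells in both duplicates, with normal baseline fluorescence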
Target sequence (P35561 whole entry, looked up): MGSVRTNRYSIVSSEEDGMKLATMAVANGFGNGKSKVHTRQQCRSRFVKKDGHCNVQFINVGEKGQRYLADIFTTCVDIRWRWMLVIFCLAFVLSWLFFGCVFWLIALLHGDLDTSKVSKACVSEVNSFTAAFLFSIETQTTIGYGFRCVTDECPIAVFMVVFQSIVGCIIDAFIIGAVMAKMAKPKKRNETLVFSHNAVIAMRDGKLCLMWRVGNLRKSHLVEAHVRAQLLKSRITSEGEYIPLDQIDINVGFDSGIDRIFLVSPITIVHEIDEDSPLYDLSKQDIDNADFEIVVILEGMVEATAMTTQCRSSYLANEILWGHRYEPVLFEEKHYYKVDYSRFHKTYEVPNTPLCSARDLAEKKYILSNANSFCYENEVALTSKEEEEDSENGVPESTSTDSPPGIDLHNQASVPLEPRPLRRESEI
HEK293 Tl flux: parental HEK293 activity in Kir2.1 inhibitor counter-screen; shares compounds with KCNQ2 enhance; parental HEK293 cells, FluxOR thallium flux fluorescence; 0% = unstimulated blank wells; FluxOR signal as % of negative control (100 = no effect), % at 10 µM; 2,300 tested, 19% active; AID 2105;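 active = dye signal at least 3 control SD above or below untreated wells in both duplicates, raw fluorescence within 3, either direction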;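 also: percent is based on the flux ratio of peak minus minimum fluorescence over baseline F0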
CHO-K1 ctr: counter-screen for KCNQ2 potentiators: effect in parental CHO-K1 cells; 1,200 tested, 43% active; FluxOR thallium flux fluorescence; zero = vehicle mean+3SD, 100% = vehicle-minus-blank window; shares compounds with KCNQ2 enhance; activity increase over 3SD of controls, % at 10 µM;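 active = signal rise of at least 3 SD above the untreated control mean, in both duplicate wells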;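 also: counter screen of KCNQ2 potentiator hits so any rise reflects channel-independent effects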
KCNQ1 sel pot: human KCNQ1 counter-target activity of KCNQ2 potentiators. shares compounds with KCNQ2 enhance. CHO KCNQ1 stable, FluxOR thallium flux fluorescence; beyond 3SD, as % of vehicle-control signal. activation over 3SD threshold, % at 10 µM. 1,200 tested, 28% active;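 active = fluorescence ratio rise of at least 3 SD of vehicle wells above their mean, in both replicate wells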
KCNQ2 pot confirm: confirmation of rat KCNQ2 potassium channel potentiators; shares compounds with KCNQ2 enhance; CHO-KCNQ2 cells, FluxOR thallium flux fluorescence; potentiation, less the hit threshold, % at 10 µM; 1,200 tested, 68% active;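 active = fluorescence ratio rising 3 SD or more over the vehicle control mean in both replicates, plus primary screen hit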;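 also: peak minus minimum thallium fluorescence divided by baseline after K/Tl stimulus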
Kir2-1 sel: mouse Kir2.1 off-target activity of KCNQ2 potentiators; shares compounds with KCNQ2 enhance; HEK293 Kir2.1, FluxOR thallium flux fluorescence; activity over 3SD threshold, % at 10 µM; 1,200 tested, 2% active;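 active = fluorescence ratio rise of at least 3 SD above the vehicle-control mean, seen in both replicates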
KCNQ2 W236L MoA: rat KCNQ2 W236L mutant potentiation by KCNQ2 potentiators; shares compounds with KCNQ2 enhance; CHO KCNQ2-W236L, automated patch clamp current; current increase over 3SD of negative controls (%), active compounds read high, % at 25 µM; 940 tested, 10% active; AID 2558;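 active = current increase at least 3 SD of the untreated controls above them in both duplicate recordings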
Of the large screens only hits and unclear results are named; the others gave an inactive call (follow-up assays come after a bar, where shown).

CCN(CC(=O)Nc1cc(S(=O)(=O)N2CCOCC2)ccc1C)Cc1ccccc1	none
O=C(CCCn1ncn2c(cc3occc32)c1=O)NCc1cccc(Cl)c1	none (no result: KCNQ2 enhance)
O=C(CCCCCNc1nc(=S)[nH]c2ccccc12)NCCC1=CCCCC1	none
CCn1ncc([N+](=O)[O-])c1C(=O)Nc1c(C)cccc1C	KCNQ2 enhance 14 | Kir21 conf inh inactive | HEK293 Tl flux inactive | CHO-K1 ctr inactive | KCNQ1 sel pot inactive | KCNQ2 pot confirm inactive | Kir2-1 sel inactive
CCOc1ccc(CN(C)CC(O)COC(c2ccc(OC)cc2)c2ccc(OC)cc2)cc1 (stereo unspecified)	none (no result: KCNQ2 enhance) | Kir21 conf inh 58% | HEK293 Tl flux inactive
C/C(=N\NC(=O)CNC(=O)c1ccccc1Br)c1ccco1	none (no result: KCNQ2 enhance)
COc1cccc(CC(=O)Nc2ccccc2N2CCCC2)c1	KCNQ2 enhance 6.1 | Kir21 conf inh 50% | HEK293 Tl flux inactive | CHO-K1 ctr inactive | KCNQ1 sel pot 18 | KCNQ2 pot confirm 17 | Kir2-1 sel inactive | KCNQ2 W236L MoA inactive
CCOc1ccc(CCNC(=O)C(O)c2ccccc2)cc1 (stereo unspecified)	none
CCn1c(SCC(=O)N(C)c2ccccc2)nc2c([nH]c3ccccc32)c1=O	none (no result: KCNQ2 enhance)
COc1ccccc1NC(=O)Cc1csc(NC(=O)c2ccccc2)n1	none
Cc1nc2ccccc2n1Cc1ccccc1	none (no result: KCNQ2 enhance)
CCOc1cc(CNc2ccc(N(C)C)cc2)cc(Br)c1OCC(=O)NC(C)(C)C	none (no result: KCNQ2 enhance)
CCN(CC)c1c([N+](=O)[O-])c(=O)n(C)c2ccccc12	none (no result: KCNQ2 enhance)
Cc1ccc([N+](=O)[O-])cc1NC(=S)NCCc1ccccc1	none (no result: KCNQ2 enhance)
O=C(c1cc(-c2ccc(Cl)s2)nc2ccccc12)N1CCCC1	none
CCc1nc(SCC(=O)Nc2cc(C)on2)c2c(=O)n(C)c(=O)n(C)c2n1	none
COCCCNC(=O)c1ccc2c(c1)OCO2	none (no result: KCNQ2 enhance)
O=C(O)CCCCCNC(=O)CSc1nnc(-c2ccco2)n1-c1ccccc1	none
Cc1ccc(S(=O)(=O)N2CCN=C2SCc2ccc(Cl)c(Cl)c2)cc1	none (no result: KCNQ2 enhance)
COc1ccc(C(=O)NNC(=O)C(=O)Nc2ccc(C)cc2)cc1	KCNQ2 enhance 28 | Kir21 conf inh inactive | HEK293 Tl flux 234% | CHO-K1 ctr 5.7 | KCNQ1 sel pot inactive | KCNQ2 pot confirm 7.6 | Kir2-1 sel inactive | KCNQ2 W236L MoA inactive
CCCC(=O)Nc1ccc(NCc2ccc(C)s2)cc1	KCNQ2 enhance 22 | Kir21 conf inh inactive | HEK293 Tl flux inactive | CHO-K1 ctr inactive | KCNQ1 sel pot inactive | KCNQ2 pot confirm 85 | Kir2-1 sel inactive | KCNQ2 W236L MoA inactive
Cc1ccc(C(=O)N2CCC3(CC2)NCCc2[nH]cnc23)cc1C	none
COc1ccccc1CC(=O)N1CCCc2cc(C)ccc21	none (no result: KCNQ2 enhance) | Kir21 conf inh inactive | HEK293 Tl flux inactive
CC1CCN(C(=O)COC(=O)CCCN2C(=O)c3cccc4cccc(c34)C2=O)CC1	none
CCCCOc1ccc(C(=O)N/C(=C\c2cccc([N+](=O)[O-])c2)C(=O)OCCC)cc1	none (no result: KCNQ2 enhance)
COc1ccccc1CC(=O)Nc1cccc2ccccc12	none (no result: KCNQ2 enhance)
CCOC(=O)c1c(S(=O)(=O)N2CCC(C)CC2)c(C)n(C)c1C	none (no result: KCNQ2 enhance)
CN(C(=O)c1cccc(COc2ccc(Cl)cc2Cl)c1)c1ccccc1	none (no result: KCNQ2 enhance) | Kir21 conf inh inactive | HEK293 Tl flux inactive
Oc1ccc(C2=NN(c3ccccc3)C(c3ccc(F)cc3)C2)cc1 (stereo unspecified)	KCNQ2 enhance 12.3 | Kir21 conf inh inactive | HEK293 Tl flux inactive | CHO-K1 ctr 3.9 | KCNQ1 sel pot inactive | KCNQ2 pot confirm inactive | Kir2-1 sel inactive
O=C(NC(=S)Nc1ccccc1Br)c1ccco1	KCNQ2 enhance 9.49 | Kir21 conf inh inactive | HEK293 Tl flux 181.0% | CHO-K1 ctr 4.9 | KCNQ1 sel pot 91.0 | KCNQ2 pot confirm 18.6 | Kir2-1 sel inactive | KCNQ2 W236L MoA inactive
CC(NCC(=O)Nc1cc(S(=O)(=O)N2CCOCC2)ccc1Cl)c1ccc(Cl)cc1Cl (stereo unspecified)	none (no result: KCNQ2 enhance)
O=C(NCCN1CCCCC1)c1ccc(F)cc1Cl	none
O=C(Nc1ccc(Br)cc1)Nc1cnccn1	none
CC(C)CC(=O)/C(=C\c1ccc(Cl)cc1Cl)n1cncn1	KCNQ2 inh -5.6 | Kir21 conf inh 44% | HEK293 Tl flux inactive
COC(=O)CN1C(=O)Nc2ccc(Br)cc2C1c1ccccc1 (stereo unspecified)	KCNQ2 enhance 6.7 | Kir21 conf inh inactive | HEK293 Tl flux inactive | CHO-K1 ctr inactive | KCNQ1 sel pot inactive | KCNQ2 pot confirm 52 | Kir2-1 sel inactive | KCNQ2 W236L MoA inactive
O/N=C/c1ccc(OCc2ccccc2)c(Br)c1	none (no result: KCNQ2 enhance)
CCC(C)NC(=O)c1ccc([N+](=O)[O-])c(Cl)c1 (stereo unspecified)	none (no result: KCNQ2 enhance)
CC1c2ccsc2CCN1S(=O)(=O)c1ccccc1 (stereo unspecified)	none | Kir21 conf inh 52% | HEK293 Tl flux inactive
CN(C)C(=O)c1cc(F)ccc1Sc1cc(Cl)ccc1Cl	none (no result: KCNQ2 enhance) | Kir21 conf inh 47% | HEK293 Tl flux inactive
COC(=O)c1c(NC(=O)CCNCc2ccco2)sc2c1CCC2	none | Kir21 conf inh 17.5% | HEK293 Tl flux inactive
CCN(Cc1ccccc1)CC(O)COC(c1ccc(OC)cc1)c1ccc(OC)cc1 (stereo unspecified)	none (no result: KCNQ2 enhance) | Kir21 conf inh 66% | HEK293 Tl flux inactive
CC(=O)n1cc(N(C(=O)CCl)c2ccc([N+](=O)[O-])cc2)c2ccccc21	none (no result: KCNQ2 enhance)
COC(=O)c1ccc(NC(=O)CSc2nn3c(=O)c(C)nnc3s2)cc1	none
CCOC(=O)c1ccc(NC(=O)C(C)NS(=O)(=O)c2ccc(OC)cc2)cc1 (stereo unspecified)	KCNQ2 enhance 5.8 | Kir21 conf inh inactive | HEK293 Tl flux inactive | CHO-K1 ctr 34 | KCNQ1 sel pot inactive | KCNQ2 pot confirm inactive | Kir2-1 sel inactive
COc1ccccc1NC(=O)COC(=O)CCn1c(C)csc1=O	none
COc1ccccc1NC(=O)CN(Cc1ccco1)C(=O)c1ccc(=O)[nH]c1	none (no result: KCNQ2 enhance)
Cn1cccc1/C=N/NC(=O)CSc1nc2ccccc2n1C	none (no result: KCNQ2 enhance)
Cc1oc(S(=O)(=O)N2CCCCC2)cc1NC(=O)Nc1ccc(F)cc1	none
O=C1c2ccccc2S(=O)(=O)c2cc(C(=O)N3CCC(N4CCCC4)CC3)ccc21	none (no result: KCNQ2 enhance)
CSCCC(NS(=O)(=O)c1cccs1)C(=O)NCc1ccccc1 (stereo unspecified)	none
COc1cccc(C(=O)NNC(=O)C(=O)Nc2cccc3ccccc23)c1	KCNQ2 enhance 13 | Kir21 conf inh inactive | HEK293 Tl flux inactive | CHO-K1 ctr inactive | KCNQ1 sel pot 8.8 | KCNQ2 pot confirm inactive | Kir2-1 sel inactive
CCc1cccc(NC(=O)COC(=O)c2cc([N+](=O)[O-])ccc2N2CCOCC2)c1	none (no result: KCNQ2 enhance)
O=C(COC(=O)c1cccnc1)Nc1ccc2c(c1)OCO2	none (no result: KCNQ2 enhance)
COC(=O)[C@H](Cc1c[nH]c2ccccc12)NC(=O)Nc1ccccc1OC	none (no result: KCNQ2 enhance)
